From ChEMBL document CHEMBL4513216, “Probing the Open Global Health Chemical Diversity Library for Multistage-Active Starting Points for Next-Generation Antimalarials” (ACS Infect Dis, 2020)
About 8,600 (12%) of roughly 69,000 compounds showed an effect of 50% or more. Many of the other results were omitted from the sample, so strong results are more common in it than they were.

System: Plasmodium berghei
Test: Screen against P. berghei liver stage (PbLuc), transformed with Luciferase, at 10uM
Type: functional, HepG2
Conditions: tested at 10 uM

SMILES | INHIBITION
Cc1nccn1CCCC(=O)N1CCCN(c2cccnn2)CC1 | 10%
CCS(=O)(=O)CCCOc1nc(-c2ccccc2Cl)no1 | 50%
Cc1nc(C2CCCN2CC(=O)NCCOc2ccc(F)cc2)no1 (stereo not drawn) | 55.15%
CC(C)n1nnnc1-c1ccc(NC(=O)CCC(F)(F)F)cc1F | 40.3%
O=C(NCC1CC1)C1CCC2(CCN(C(=O)c3cccnc3)CC2)O1 (stereo not drawn) | 6.27%
CN(C)CCOCC1CN(Cc2ccc(F)cc2)Cc2nnn(C)c21 (stereo not drawn) | 33.2%
CCC(C)c1csc(NC(=O)Cc2csc(-c3nnc[nH]3)n2)n1 (stereo not drawn) | 93.4%
CCOc1cccc(CSC(C)c2nc(C)no2)n1 (stereo not drawn) | -10.8%
CCOC(=O)N1CCCn2nc(C(=O)NCCN(C)C)cc2C1 | -10.2%
Cc1nc(N2CCC3(CCCN(C(C)C)C3=O)C2)c2sccc2n1 (stereo not drawn) | 81.6%
CS(=O)(=O)N1C[C@@H]2CCN(C(=O)c3ccco3)[C@@H]2C1 | 24.9%
CC(C)c1ccc(O)c(C(=O)NC2CCN(c3ncccn3)CC2)c1 | 0.643%
COC(=O)CNC(=O)C12CCC(=O)N1c1cc(Cl)ccc1S2 (stereo not drawn) | 15.9%
OCc1cn(CC2CCN(C3CCSC3)CC2)nn1 (stereo not drawn) | -14.1%
COc1ccc(C[C@H]2CN(C(=O)CN(C)C)CC[C@H]2OC)cc1 | 41.6%
CC[C@H]1N(Cc2ccco2)CCC[C@]12CCC(=O)N2C | 1.34%
CCN1CCOCC12CCN(c1nccs1)CC2 | 54.8%
COCCNC(=O)[C@H]1CO[C@H]2CCN(Cc3cccs3)C[C@H]2C1 | 38.5%
CO[C@H]1CCN(c2nnc(C)s2)C[C@@H]1Cc1ccccc1 | -13.7%
CCCNS(=O)(=O)c1ccc2[nH]c(=O)cc(C)c2c1 | 14.3%
Cc1cccc(C2(C(=O)NCC3CCN(CC(F)(F)F)C3)CCC2)c1 (stereo not drawn) | 5.03%
CNc1ncc(C(=O)N2CCCC(CO)(CCCOC)C2)cn1 (stereo not drawn) | 31.3%
Cc1cnc(N2CCc3cc(C(=O)O)c(N(C)C)nc3CC2)nc1 | 31.2%

SMILES | INHIBITION
COc1cc(CNCCc2nc(C)cs2)cc2c1OCCO2 | 31%
CNC(=O)Cn1c(-c2ccco2)nn(-c2ccccc2OC)c1=O | 59.5%
CN1CCN(C(=O)[C@H]2C[C@@H]3CN(c4ncc(F)cn4)C[C@@H]3N2C)CC1 | -1.15%
CCCOc1cc(CNC(=O)Nc2ccccn2)ccn1 | 3.87%
CCCc1nc(NCCCOC)c2c(n1)c(C)nn2CC | 29.18%
Cc1ccc(CNC(=O)c2ccc(F)cc2)o1 | 0.868%
Cn1ccnc1C(=O)N1CCOC(Cc2ccc(Cl)cc2)C1 (stereo not drawn) | 47.2%
Cn1cc(CN2CC[C@@H]3[C@H]2CCC(=O)N3c2ccccc2)cn1 | -46.8%
Cc1ncsc1C(=O)NC1CCN(CCC#N)CC1 | 14.4%
c1cncc(N2CCCC3(CN(Cc4cccs4)CCO3)C2)c1 (stereo not drawn) | 63.7%
CN(CCOc1cccc(S(C)(=O)=O)c1)c1ccccc1 | 81.1%
O=c1[nH]c2nc(NC3CC3)ncc2c(=O)n1-c1ccc(F)cc1 | 13.8%
CC(C)c1cc(N2CCC(N(C)C)C2)n2nccc2n1 (stereo not drawn) | 53.9%
Cc1csc2ncc(-c3ccnc(NC4CCOCC4)n3)c(=O)n12 | -9.27%
CN(CC1(CO)CCC1)C(=O)C1CCC(=O)N(Cc2ccc(Cl)cc2)C1 (stereo not drawn) | 49%
COC(=O)CN(C)Cc1cc(Br)cs1 | 53.2%
CCc1cnc(C)nc1NCc1cnc2c(c1)CCC2 | 46.4%
COc1ccc(CCNC(=O)N2CCCC(c3nncn3C)C2)cc1 (stereo not drawn) | -12.1%
O=C(Cc1ccon1)Nc1cncc(Br)c1O | -9.23%
O=C(c1ccncc1)N(CCO)Cc1cc(Br)ccc1F | 35.6%
Cc1n[nH]c(C2CN(C(=O)CCOCC(F)(F)F)CCO2)n1 (stereo not drawn) | 13.6%
CCOc1cc(CNC(=O)CNC(=O)CC2CCCCC2)ccn1 | 6.23%
COc1ccc(-n2ncc(C(C)NC3CCOCC3)c2C)cc1 (stereo not drawn) | 23.7%

SMILES | INHIBITION
O=C(CN1CCC(c2ccnn2CCO)CC1)NCc1cccs1 | 10.8%
Cc1nn(C(C)C)c(C)c1CN1CCN(C2CCCCC2)C(=O)C1 | 5.1%
CCN1CCN(Cc2nc(C)no2)CC1 | 0.818%
CN1CCCC[C@@H]2[C@H]1[C@@H](c1ccccc1)CCN2C(=O)c1ccccn1 | 20.8%
CN(C)CCN(Cc1ccc(Cl)cc1)C(=O)c1ccncc1 | 10.6%
Cc1ccc(C(=O)N2Cc3c(CN4CCCCC4)nn(C)c3C2)cc1F | -31%
CN(C)S(=O)(=O)c1ccc2c(c1)N(Cc1nccn1C)CC2 | 37.1%
COc1ccc(-c2csc3c2c(N)nc(=O)n3CC(N)=O)cc1 | 58.2%
CN(C)C(=O)[C@H]1C[C@@H]2CCN(Cc3ccoc3)C[C@@H]2O1 | 34%
CCOCCOCc1cccc(CNc2cncc(-n3cccn3)n2)c1 | 24.2%
CCn1cc(CN2CCC(NS(C)(=O)=O)CC2)cc1C#N | 62.4%
CCNS(=O)(=O)c1ccc(C)c(C(=O)N(C)Cc2ccco2)c1 | 26.8%
N#Cc1cccc(N2CC3(CCN(C(=O)C4CC=CC4)C3)CC2=O)c1 (stereo not drawn) | 13.6%
COCCn1cc(NC(=O)NC(C)c2ccc(Cl)s2)cn1 (stereo not drawn) | -6.04%
CN1CCC(Nc2ccc(F)cc2OCC(F)(F)F)C1=O (stereo not drawn) | -0.378%
CCOc1ncccc1NC(=O)c1cc(C)sc1C | -8.66%
CCN(CC)Cc1nnc2sc(C(C)Oc3ccccc3)nn12 (stereo not drawn) | -2.93%
Cc1nccn1-c1ccc(C(C)NCc2cccn2C)cc1 (stereo not drawn) | 53.4%
CCc1nnsc1C(=O)NCc1nnc2n1CCCCC2 | 41.4%
COc1ccccc1CNC(=O)COc1c(C)n(C)ccc1=O | 53.6%
CC(NC(=O)NCCc1nc(C(F)(F)F)cs1)C(=O)N(C)C (stereo not drawn) | -15.5%
CC(C)(C)C(=O)N1CCCc2c(cnn2-c2ccccc2)C1 | -43.9%
